The results in this text go back to PubChem BioAssay (Tox21).

A short description of assay [1]: Human pregnane X receptor (PXR) small molecule agonists, qHTS cell viability counter screen (AID 1346977). Further: nearly all actives have a fitted effect of over 50% in size. In outline:
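HepG2 cells stably carrying the PXR-Luc reporter are cultured with 5% charcoal-stripped FBS and treated with compounds for 24hr. CellTiter-Fluor is added at 23hr and fluorescence is read after 1hr.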
For orientation: qHTS replaces the single test concentration by a dilution series.

Assay [2] in a line: Caspase-3/7 induction in HepG2 cells by small molecules, qHTS assay (AID 1346978). Further: nearly all actives have a fitted effect of over 15% in size. In outline:
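Caspase-3/7 induction was measured by Caspase-Glo 3/7 luminescence (30 min, room temperature) after a 17 hr compound exposure of wild-type HepG2 cells seeded at 2,000 per well and pre-incubated 5 hr.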

Assay [3] can be described thus: Caspase-3/7 induction in CHO-K1 cells by small molecules, qHTS cell viability counter screen (AID 1346979). Further: nearly all actives have a fitted effect of over 35% in size. In outline:
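Seeding: 1,500 CHO-K1 cells/well. Rest: 5hr, 37C. Treatment: compounds in DMSO, 16hr. Read: CellTiter-Fluor, 1hr, fluorescence.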

Assay [4] in a line: Caspase-3/7 induction in CHO-K1 cells by small molecules, qHTS assay (AID 1346980). Further: nearly all actives have a fitted effect of over 15% in size. In outline: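 Luminescent Caspase-Glo 3/7 read (30min, room temperature) quantified apoptosis induction. Cells were wild-type CHO-K1, treated with compound for 17hr at 37 C and 5% CO2.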
Assay [5] is described as follows: Caspase-3/7 induction in HepG2 cells by small molecules, qHTS cell viability counter screen (AID 1346981). Further: series mostly up to about 92 µM; nearly all actives have a fitted effect of over 30% in size. In outline:
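After a 5-hr attachment period at 37 C and 5% CO2, wild-type HepG2 cells received compounds in DMSO. Sixteen hours later CellTiter-Fluor was dispensed and the fluorescent signal quantified after a further hour.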

In assay [6] the target is Nuclear receptor subfamily 1 group I member 2 (Homo sapiens) (UniProt O75469). In words: Human pregnane X receptor (PXR) small molecule agonists, qHTS assay (AID 1346982). Further: nearly all actives have a fitted effect of over 35% in size. Further: potency means the concentration at half of the fitted maximal effect. In a few lines: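 Tox21 qHTS; PXR-Luc HepG2; compounds pinned from DMSO; 24 hr, 37 C; ONE-Glo luciferase detection, 30 min room temperature.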
The target of assay [7] is Cytochrome P450 2C9 (Homo sapiens) (UniProt P11712). In words: Cytochrome P450 Family 2 Subfamily C Member 9 (CYP2C9) small molecule antagonists: luciferase reporter qHTS assay (AID 1671198). Further: series mostly up to about 120 µM; nearly all actives have a fitted effect of over 50% in size. In outline:
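Enzyme-substrate mix preincubated with compound 10 min at room temperature; reaction started with NADPH regeneration solution, 1 h 37C. Luminescent luciferin product read after 20 min detection reagent.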
On the technique in general: Reporter assays use an easily measured gene product as a stand-in for the process of interest.

Assay [8] deals with Cytochrome P450 1A2 (Homo sapiens) (UniProt P05177). Put plainly: Cytochrome P450 Family 1 Subfamily A Member 2 (CYP1A2) small molecule antagonists: luciferase reporter qHTS assay (AID 1671199). Further: nearly all actives have a fitted effect of over 50% in size. Further: potency means the concentration at half of the fitted maximal effect. On activity change, negative = inhibition: series mostly up to about 120 µM. In a few lines: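 Room-temperature CYP1A2 reaction with proluciferin substrate: compounds added from DMSO, 10 min preincubation, NADPH regeneration for 1 h. Luciferin detection reagent then added; luminescence recorded as RLU.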

Assay [9] has as its target Voltage-gated inwardly rectifying potassium channel KCNH2 (Homo sapiens) (UniProt Q12809). Put plainly: Human Ether-a-go-go-Related Gene (hERG) channel small molecule antagonists: fluorescence cell-based qHTS assay (AID 1671200).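 Further: hERG-expressing U2OS cells given a thallium stimulus after FluxOR II dye loading; series mostly up to about 77 µM; nearly all actives have a fitted effect of over 50% in size.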 In outline:
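First, 1000 cells per well are seeded and cultured overnight at 37 C. Next, FluxOR II dye is loaded for 1 h at room temperature, protected from light. After 10 more minutes, stimulus is added and fluorescence is read.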
On the technique in general: Block of hERG is tested as a sign of cardiac risk.

Assay [10] has as its target Cytochrome P450 3A4 (Homo sapiens) (UniProt P08684). In words: Cytochrome P450 Family 3 Subfamily A Member 4 (CYP3A4) small molecule antagonists: luciferase reporter qHTS assay (AID 1671201). Further: nearly all actives have a fitted effect of over 50% in size. Further: potency means the concentration at half of the fitted maximal effect. On activity change, negative = inhibition: series mostly up to about 120 µM. In outline: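 Enzyme and proluciferin substrate are mixed with test chemicals for 10 min, then NADPH regeneration system drives turnover for 1 h at room temperature. A detection reagent halts the reaction; luminescence after 20 min gives relative activity.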

Assay [11] deals with Cytochrome P450 2C19 (Homo sapiens) (UniProt P33261). In words: Cytochrome P450 Family 2 Subfamily C Member 19 (CYP2C19) small molecule antagonists: luciferase reporter qHTS assay (AID 1671197). Further: series mostly up to about 120 µM; nearly all actives have a fitted effect of over 65% in size. In outline: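 Light output is proportional to CYP2C19 activity: proluciferin substrate is converted to luciferin, then detected by a luciferin detection reagent that also stops the 1 h, 37C NADPH-driven reaction. Ketoconazole serves as positive control.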

For assay [12], the target named is Nuclear receptor subfamily 1 group I member 2 (Rattus norvegicus) (UniProt Q9R1A7). Put plainly: Rat pregnane X receptor (rPXR) activation by small molecules, qHTS assay (AID 1346983). Further: nearly all actives have a fitted effect of over 20% in size. The conditions noted are these: rPXR luciferase reporter cells, One-Glo luminescence, 24 h; max activation: stronger effect = higher value. In outline: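 Luminescent readout (One-Glo luciferase, 30 min room temperature) followed 24 hr compound treatment at 37 C of rPXR cells plated 2,000 per well and preincubated 5hr; qHTS format with compounds delivered in DMSO.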

Assay [13] has as its target Nuclear receptor subfamily 1 group I member 2 (Homo sapiens) (UniProt O75469). Put plainly: CYP3A4 induction through human pregnane X receptor (PXR) by small molecules, qHTS assay (AID 1346984). Further: nearly all actives have a fitted effect of over 40% in size. In outline:
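Cells (DPX-2; HepG2 with PXR element plus CYP3A4-promoter luciferase) settled 5hr, then were treated 24hr at 37C. A 3hr, 3uM-final Luciferin-IPA step preceded luminescence measurement with One-Glo.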

Assay [14] shares this target. Put plainly: Human pregnane X receptor (PXR) activation by small molecules, qHTS assay (AID 1346985). Further: nearly all actives have a fitted effect of over 40% in size. In a few lines:
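DPX-2 cells (HepG2 co-transfected with a PXR response element and a CYP3A4-promoter luciferase construct) were seeded at 2,000 per well, rested 5 hr at 37C, then exposed to DMSO-dissolved compounds for 24 hr. Activation was read as luciferase luminescence.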

The target in assay [15] is Cytochrome P450 2D6 (Homo sapiens) (UniProt P10635). In words: Cytochrome P450 Family 2 Subfamily D Member 6 (CYP2D6) small molecule antagonists: luciferase reporter qHTS assay (AID 1671196). In a few lines:
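Room-temperature luminescent CYP2D6 activity assay: compound preincubated 10 min with enzyme–substrate mix, NADPH-initiated reaction 1 h, detection reagent 20 min before reading.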

Unmarked numbers belong to inactive results. Records with an inconclusive call do not appear. Calls of active or inactive are those of the source. The call rests on the fitted dose curve; in most records, active means well fitted curve in the direction sought with a large enough effect in the repeat runs; inconclusive means weak or mixed curves; inactive means no such curve, though single readings can be large; an effect the other way counts as inactive or inconclusive.
On the % scale 0 is the no-effect control and ±100 the full control effect.

Chain of Nuclear receptor subfamily 1 group I member 2 (Homo sapiens) (O75469 whole entry, looked up): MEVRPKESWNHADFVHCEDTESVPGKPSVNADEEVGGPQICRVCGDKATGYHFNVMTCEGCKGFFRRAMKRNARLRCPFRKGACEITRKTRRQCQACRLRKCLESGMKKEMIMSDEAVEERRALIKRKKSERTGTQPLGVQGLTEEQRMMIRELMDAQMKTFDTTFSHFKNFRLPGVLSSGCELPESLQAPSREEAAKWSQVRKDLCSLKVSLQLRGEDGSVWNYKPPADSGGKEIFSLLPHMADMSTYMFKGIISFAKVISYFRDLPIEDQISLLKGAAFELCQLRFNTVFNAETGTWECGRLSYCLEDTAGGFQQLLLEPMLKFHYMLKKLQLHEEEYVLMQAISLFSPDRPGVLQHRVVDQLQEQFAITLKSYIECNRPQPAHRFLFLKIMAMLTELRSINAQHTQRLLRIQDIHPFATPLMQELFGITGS
Chain of Cytochrome P450 1A2 (Homo sapiens) (P05177 whole entry, looked up): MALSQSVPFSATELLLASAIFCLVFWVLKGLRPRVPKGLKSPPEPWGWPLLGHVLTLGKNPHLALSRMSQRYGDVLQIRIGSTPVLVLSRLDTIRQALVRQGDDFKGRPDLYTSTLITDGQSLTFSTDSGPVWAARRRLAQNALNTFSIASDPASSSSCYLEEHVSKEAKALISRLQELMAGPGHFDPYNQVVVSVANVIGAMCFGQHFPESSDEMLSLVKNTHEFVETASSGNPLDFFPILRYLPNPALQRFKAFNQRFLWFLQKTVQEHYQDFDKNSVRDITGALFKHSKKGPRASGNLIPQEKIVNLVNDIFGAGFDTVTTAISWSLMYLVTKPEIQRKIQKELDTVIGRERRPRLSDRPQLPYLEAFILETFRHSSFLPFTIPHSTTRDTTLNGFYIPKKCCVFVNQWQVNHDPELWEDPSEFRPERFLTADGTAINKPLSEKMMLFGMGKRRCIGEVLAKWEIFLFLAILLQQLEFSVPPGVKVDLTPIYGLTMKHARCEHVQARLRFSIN
Chain of Voltage-gated inwardly rectifying potassium channel KCNH2 (Homo sapiens) (Q12809 whole entry, looked up): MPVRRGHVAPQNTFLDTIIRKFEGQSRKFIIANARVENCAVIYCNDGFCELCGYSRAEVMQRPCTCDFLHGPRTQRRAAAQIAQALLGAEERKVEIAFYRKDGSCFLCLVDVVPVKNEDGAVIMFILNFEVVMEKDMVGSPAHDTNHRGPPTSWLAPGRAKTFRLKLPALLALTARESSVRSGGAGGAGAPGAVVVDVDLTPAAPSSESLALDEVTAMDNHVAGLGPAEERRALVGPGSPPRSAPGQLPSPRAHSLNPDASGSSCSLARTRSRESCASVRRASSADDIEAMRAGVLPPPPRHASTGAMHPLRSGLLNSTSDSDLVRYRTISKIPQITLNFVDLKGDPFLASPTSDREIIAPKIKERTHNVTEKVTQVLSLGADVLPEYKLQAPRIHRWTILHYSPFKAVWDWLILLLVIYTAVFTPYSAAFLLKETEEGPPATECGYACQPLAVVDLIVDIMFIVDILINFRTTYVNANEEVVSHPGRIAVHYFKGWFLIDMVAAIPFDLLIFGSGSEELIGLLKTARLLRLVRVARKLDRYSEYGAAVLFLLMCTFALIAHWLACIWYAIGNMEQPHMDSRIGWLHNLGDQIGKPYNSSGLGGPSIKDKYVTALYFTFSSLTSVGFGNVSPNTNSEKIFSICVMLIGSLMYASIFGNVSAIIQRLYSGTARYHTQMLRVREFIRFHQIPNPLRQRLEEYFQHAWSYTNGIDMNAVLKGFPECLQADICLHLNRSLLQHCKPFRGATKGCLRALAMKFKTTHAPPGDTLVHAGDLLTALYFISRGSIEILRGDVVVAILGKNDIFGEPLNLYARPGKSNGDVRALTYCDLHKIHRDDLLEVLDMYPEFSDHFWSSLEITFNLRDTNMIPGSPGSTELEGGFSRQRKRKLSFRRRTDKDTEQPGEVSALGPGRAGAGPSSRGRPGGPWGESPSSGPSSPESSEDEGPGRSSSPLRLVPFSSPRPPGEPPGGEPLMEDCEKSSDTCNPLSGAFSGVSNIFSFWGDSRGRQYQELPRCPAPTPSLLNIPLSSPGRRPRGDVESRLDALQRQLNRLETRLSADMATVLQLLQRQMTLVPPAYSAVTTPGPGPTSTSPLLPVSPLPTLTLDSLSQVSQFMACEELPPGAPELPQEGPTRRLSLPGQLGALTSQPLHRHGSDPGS
Chain of Cytochrome P450 2C9 (Homo sapiens) (P11712 whole entry, looked up): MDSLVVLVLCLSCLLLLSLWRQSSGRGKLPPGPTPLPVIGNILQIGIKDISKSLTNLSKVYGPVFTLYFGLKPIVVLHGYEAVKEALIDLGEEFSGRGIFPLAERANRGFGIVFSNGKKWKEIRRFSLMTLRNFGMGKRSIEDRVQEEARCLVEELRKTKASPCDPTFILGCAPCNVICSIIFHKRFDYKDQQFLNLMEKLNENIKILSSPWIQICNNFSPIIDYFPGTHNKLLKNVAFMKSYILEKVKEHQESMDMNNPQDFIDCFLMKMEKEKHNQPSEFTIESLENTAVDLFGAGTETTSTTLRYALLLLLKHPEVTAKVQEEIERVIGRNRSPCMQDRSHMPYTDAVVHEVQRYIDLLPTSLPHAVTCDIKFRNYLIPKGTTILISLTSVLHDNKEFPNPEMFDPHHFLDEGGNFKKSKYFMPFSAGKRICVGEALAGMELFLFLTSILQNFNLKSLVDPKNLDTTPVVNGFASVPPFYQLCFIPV
Chain of Cytochrome P450 3A4 (Homo sapiens) (P08684 whole entry, looked up): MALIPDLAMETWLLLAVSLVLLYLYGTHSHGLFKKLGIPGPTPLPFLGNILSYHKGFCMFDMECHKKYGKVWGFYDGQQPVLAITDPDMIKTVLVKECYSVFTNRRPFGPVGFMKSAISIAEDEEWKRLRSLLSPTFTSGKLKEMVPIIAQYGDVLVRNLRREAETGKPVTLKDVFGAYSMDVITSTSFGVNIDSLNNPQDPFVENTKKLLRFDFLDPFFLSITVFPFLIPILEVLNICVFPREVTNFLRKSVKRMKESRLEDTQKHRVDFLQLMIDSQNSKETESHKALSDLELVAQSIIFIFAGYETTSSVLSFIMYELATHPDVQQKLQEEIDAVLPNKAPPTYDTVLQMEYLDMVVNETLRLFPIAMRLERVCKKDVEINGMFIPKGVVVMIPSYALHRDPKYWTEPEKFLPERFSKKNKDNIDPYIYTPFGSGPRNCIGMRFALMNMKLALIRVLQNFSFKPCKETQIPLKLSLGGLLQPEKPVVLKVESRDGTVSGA
Chain of Cytochrome P450 2C19 (Homo sapiens) (P33261 whole entry, looked up): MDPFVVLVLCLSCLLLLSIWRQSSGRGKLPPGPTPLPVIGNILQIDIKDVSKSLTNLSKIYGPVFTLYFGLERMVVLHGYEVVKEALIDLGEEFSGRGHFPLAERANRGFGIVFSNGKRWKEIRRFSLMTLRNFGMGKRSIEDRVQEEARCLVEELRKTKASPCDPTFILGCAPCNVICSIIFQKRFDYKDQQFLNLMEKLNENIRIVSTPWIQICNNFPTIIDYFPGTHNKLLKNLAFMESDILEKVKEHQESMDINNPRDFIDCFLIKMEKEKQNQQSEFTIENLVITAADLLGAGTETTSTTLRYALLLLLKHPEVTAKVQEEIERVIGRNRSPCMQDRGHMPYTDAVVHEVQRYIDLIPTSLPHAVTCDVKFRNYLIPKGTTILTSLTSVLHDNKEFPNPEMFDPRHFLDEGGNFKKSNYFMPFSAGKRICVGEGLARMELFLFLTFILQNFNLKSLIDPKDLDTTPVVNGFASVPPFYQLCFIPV
Chain of Cytochrome P450 2D6 (Homo sapiens) (P10635 whole entry, looked up): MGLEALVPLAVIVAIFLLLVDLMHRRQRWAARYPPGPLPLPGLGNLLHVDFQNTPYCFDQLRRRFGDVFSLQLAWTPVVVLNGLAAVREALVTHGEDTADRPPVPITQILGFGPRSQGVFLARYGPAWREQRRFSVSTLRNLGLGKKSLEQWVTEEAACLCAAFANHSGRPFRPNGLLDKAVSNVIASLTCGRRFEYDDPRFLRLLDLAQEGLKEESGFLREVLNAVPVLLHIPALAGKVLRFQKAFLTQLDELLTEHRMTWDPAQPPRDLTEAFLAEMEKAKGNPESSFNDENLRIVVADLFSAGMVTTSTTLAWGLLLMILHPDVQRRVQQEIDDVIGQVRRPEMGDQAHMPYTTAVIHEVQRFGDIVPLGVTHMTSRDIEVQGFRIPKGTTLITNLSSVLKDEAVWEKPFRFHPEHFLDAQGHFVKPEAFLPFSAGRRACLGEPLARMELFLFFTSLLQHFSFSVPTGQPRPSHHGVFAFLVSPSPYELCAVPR
Chain of Nuclear receptor subfamily 1 group I member 2 (Rattus norvegicus) (Q9R1A7 whole entry, looked up): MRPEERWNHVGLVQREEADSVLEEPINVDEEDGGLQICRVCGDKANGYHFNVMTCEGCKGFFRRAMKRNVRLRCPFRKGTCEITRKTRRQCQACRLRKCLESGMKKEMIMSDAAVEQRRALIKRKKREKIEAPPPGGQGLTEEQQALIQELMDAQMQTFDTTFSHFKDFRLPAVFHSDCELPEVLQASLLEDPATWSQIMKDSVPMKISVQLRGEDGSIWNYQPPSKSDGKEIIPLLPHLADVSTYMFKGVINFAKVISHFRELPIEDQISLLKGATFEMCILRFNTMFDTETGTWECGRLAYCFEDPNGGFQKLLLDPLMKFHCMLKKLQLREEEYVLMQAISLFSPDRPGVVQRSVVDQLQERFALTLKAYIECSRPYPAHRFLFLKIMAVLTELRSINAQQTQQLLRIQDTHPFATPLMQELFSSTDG

With `CC(C)(C#N)Nc1nc(Cl)nc(NC2CC2)n1`, the Potency result in assay [1], in assay [3], in assay [5], in assay [7] and in assay [9] was “inactive” throughout. Moreover, the result in assay [2] and in assay [4] was inactive. The Potency in assay [6] was 27.3 µM (active); in [8], 39.9 µM (active); in assay [10], 20 µM (active).
For the molecule `CC(C)C(=O)OC(=O)C(C)C`, the Potency entry in assay [1], in assay [3], in assay [5], in assay [6], in [11] and in assay [7] was “inactive” throughout. Moreover, the Potency entry in assay [8], in assay [9] and in [10] was “inactive” in each case. Also, the molecule was called inactive in assay [2] and in [4].
On to `CN1CCN(c2cc3c(nn2)Oc2ccccc2N3C)CC1`, for which the activity change, negative = cytotoxicity in assay [1] was 8.08% [at 19 µM]; in [3], 3.04% [at 19 µM]; in assay [5], -0.441% [at 19 µM]. Moreover, the caspase activation in assay [2] is -12.1% [at 19 µM]. Besides, in [4], the caspase-3/7 activation was -3.65% [at 19 µM]. The max activation in [12] is 8.97%. Besides, the Potency result in assay [13], in assay [14], in assay [11] and in [8] was “inactive” throughout. Moreover, the results for the activity change, negative = inhibition in assay [7], in [9] and in [10] were 2.38% [at 23.6 µM], 0.457% [at 15.8 µM] and 7.5% [at 23.6 µM], respectively.
As to `c1ccc(Cc2ccccc2)cc1`, the Potency result in [1], in assay [3], in assay [5], in assay [6], in assay [15] and in assay [9] was “inactive” each time. Also, the Potency entry in [10] was “inactive”. Also, the outcome in assay [2] and in assay [4] was inactive. For the same molecule, in [8], the Potency was 35.6 µM (active).
`CO[C@@]1(NC(=O)CSC[C@@H](N)C(=O)O)C(=O)N2C(C(=O)O)=C(CSc3nnnn3C)CS[C@@H]21`: the Potency entry in assay [1], in [3], in assay [5], in assay [11], in assay [7] and in [8] was “inactive” throughout. Also, the Potency result in assay [9] and in assay [10] was “inactive” each time. Also, the molecule was called inactive in assay [2] and in assay [4].
For `CC(C)[C@H]1CC[C@@H](C)CC1=O`, the Potency entry in assay [1], in [3], in [6], in assay [15], in [11] and in assay [7] was “inactive” each time. For the same molecule, the Potency result in assay [8] and in assay [10] was “inactive” in each case. For the same molecule, the outcome in assay [2] and in assay [4] was inactive.
As for `Clc1cc(Cl)c(Cl)nc1Cl`, the Potency result in [1], in assay [3], in assay [5], in assay [11], in assay [7] and in assay [9] was “inactive” throughout. Besides, the Potency entry in assay [10] is “inactive”. The outcome in [2] and in [4] was inactive.
On to `CCCCc1nc(Cl)c(CO)n1Cc1ccc(-c2ccccc2-c2nn[nH]n2)cc1`, for which the Potency result in assay [1], in assay [3], in assay [6], in [13], in [14] and in assay [11] was “inactive” each time. Moreover, the Potency result in assay [8] and in assay [9] was “inactive” in each case. Moreover, the outcome in assay [2] and in assay [4] was inactive. Further, in assay [12], the max activation is -3.95%.
For the molecule `C1CCC2=NCCCN2CC1`, the Potency entry in assay [1], in assay [3], in assay [5] and in assay [9] was “inactive” in each case. In addition, the call in [2] and in [4] was inactive.
With `Nc1ccccn1`, the Potency result in assay [1], in assay [3], in assay [5] and in assay [9] was “inactive” each time. The outcome in assay [2] and in assay [4] was inactive.
